PrP 5UTR inh: suppresses PrP 5' UTR mRNA reporter expression | cell-based PrP 5' UTR mRNA reporter, plate reader | inhibition, % (test concentration not listed) | 0.35% of 340,000 active | AID 488862; in the data active = inhibition above about 52%; also: 0 = median of the neutral control wells
RecA splice inh: inhibitors of M. tuberculosis RecA intein splicing | cell-free RecA intein splicing, fluorescence | inhibition, % (test concentration not listed) | 0.75% of 290,000 active | AID 2221; in the data active = inhibition above about 30%;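 also: 0% = vehicle wells and 100% = reference inhibitor control wells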
FadD28 binding: blocks FadD28 binding to the bisubstrate probe; fluorescence polarization; inhibition, % at 12.5 µM; 0.22% of 360,000 active; AID 588549; in the data active = inhibition above about 8.5%, passing the limit was not always enough
UGM FP inh: blocks M. tuberculosis UGM enzyme; purified UGM, fluorescence polarization probe displacement; inhibition, % at 10 µM; 0.06% of 320,000 active; in the data active = inhibition above about 10%, passing the limit was not always enough
Target sequence (P9WIQ1 whole entry, looked up): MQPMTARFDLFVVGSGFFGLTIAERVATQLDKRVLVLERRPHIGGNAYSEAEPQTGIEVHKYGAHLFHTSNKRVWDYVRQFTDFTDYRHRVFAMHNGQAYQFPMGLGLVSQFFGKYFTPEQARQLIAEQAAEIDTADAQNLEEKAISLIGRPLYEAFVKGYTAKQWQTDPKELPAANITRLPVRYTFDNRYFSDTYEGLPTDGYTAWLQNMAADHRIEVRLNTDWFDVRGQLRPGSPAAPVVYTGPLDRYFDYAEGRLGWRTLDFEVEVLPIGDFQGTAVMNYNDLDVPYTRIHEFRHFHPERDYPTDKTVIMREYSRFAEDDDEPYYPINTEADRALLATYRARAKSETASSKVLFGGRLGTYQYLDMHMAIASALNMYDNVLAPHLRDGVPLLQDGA
Rv3671c inh: inhibits the M. tuberculosis serine protease Rv3671c; inhibition, % at 5.96 µM; 0.048% of 320,000 active; in the data active = inhibition above about 38%;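 also: extracellular domain of Rv3671c used as enzyme; 0% = enzyme with DMSO and 100% = no enzyme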
BJeLR lethal: kills HRASV12-expressing BJeLR cells; BJeLR (HRASV12) viability, CellTiter-Glo ATP luminescence, 48 h; inhibition, % (concentration not given with the values); 0.17% of 300,000 active; AID 1554; in the data active = inhibition above about 50%
GFP chromo cs: counter-screen: blocks GFP chromophore formation; shares compounds with RecA splice inh; 83% of 2,100 active; cell-free GFP chromophore formation, fluorescence; EC50, µM; call rule not given here
An asterisk follows results filed as active; ? = inconclusive; . = no result given. Hits are enriched below; roughly 1.3% of the tested compounds scored in any of these assays.

SMILES | PrP 5UTR inh | RecA splice inh | FadD28 binding | UGM FP inh | Rv3671c inh | BJeLR lethal | GFP chromo cs
CCC/C=C/c1ccc(CN2C(C)C(=O)N(Cc3cn(CCC4OCCO4)nn3)CCS2(=O)=O)cc1 (configuration not stated) | . | . | 0 | . | . | . | .
CCCn1cnc2c(=S)nc(N)[nH]c21 | -5 | -2 | -3 | 6 | 3 | 10 | .
CSc1nnc(NC(=O)c2nc(S(=O)(=O)Cc3ccccc3)ncc2Cl)s1 | -15 | 72* | 0 | 0 | 6 | 6 | 30*
O=C(CSCc1cc(=O)[nH][nH]1)Nc1ccc(F)cc1 | -29 | 85* | -3 | 0 | -12 | 4 | 12*
CCCCn1c(NC(=O)c2ccc(Br)o2)c(S(=O)(=O)c2ccccc2)c2nc3ccccc3nc21 | 1 | 90* | 2 | 1 | -26 | 0 | ?
CC(=O)Nc1cc(-c2ccoc2)cn2c(-c3ccccc3)cnc12 | . | . | -3 | . | . | . | .
O=S(=O)(/C(=C/c1ccc(C(F)(F)F)cc1)c1nc2ccccc2[nH]1)c1ccccc1 | -71 | 64* | -1 | 1 | -76 | 68* | 10*
Cn1c(/N=C/c2c(O)ccc3ccccc23)nc2ccccc21 | -1 | 73* | 3 | 1 | -17 | . | 9.1*
CCCCCCCCNC(=O)/C(C#N)=C/c1ccccc1[N+](=O)[O-] | -5 | 42* | 0 | -4 | -1 | 1 | 12*
CCCc1[nH][nH]c(=O)c1C(c1ccc(Br)cc1)C(C#N)C#N (configuration not stated) | 3 | 66* | -6 | 2 | -7 | 4 | 11*
CC1(C(=O)NS(=O)(=O)c2ccc(F)cc2F)CCN1C(=O)C/C=C/c1ccccc1 (configuration not stated) | . | . | -2 | . | . | . | .
CCCc1[nH]nc2c1C(c1ccoc1)C(C#N)=C(N)O2 (configuration not stated) | -22 | 61* | -4 | 1 | 2 | 6 | 19*
Cc1cc(C(=O)c2ccc(C(C)(C)C)cc2)c(NC(=O)CCl)s1 | 6 | 67* | -1 | -2 | -19 | -6 | 34*
O=C1C(Cl)=C(Nc2ccc(O)cc2)C(=O)c2ccccc21 | -48 | 95* | 0 | 1 | -11 | 3 | 2.5*
COc1ccc([C@@H]2C[C@H]3[C@@H](CN2S(=O)(=O)c2ccccc2)C(=O)C[C@@H](c2ccc(OC)cc2)N3S(=O)(=O)c2ccccc2)cc1 | . | . | -2 | . | . | . | .
COC(=O)CSc1nc2sc3c(c2c(=O)n1C1CCCCC1)CCN(C)C3 | . | 39* | . | -2 | -11 | -2 | >38
Cc1cc(=O)n(CCCc2ccccc2)[nH]1 | -2 | 92* | 1 | -2 | -58 | 6 | 8*
CCc1nc2ccc(C(=O)N(C)Cc3ccccc3)cn2c1N(C)Cc1ccc(OC)cc1 | . | . | 1 | . | . | . | .
COc1ccc(OC)c(Nc2nnc(C)c(=O)[nH]2)c1 | . | 0 | . | 1 | 11 | 6 | .
COc1cc(CN2CCN(C(=O)c3cccc4ccccc34)CC2)cc(OC)c1O | -23 | -5 | -2 | 3 | -1 | -9 | .
COc1ccc(OC)c(Nc2cc3ccccc3c(=O)[nH]2)c1 | 11 | 83* | 0 | 5 | -122 | 15 | 1.9*
CN(C(=O)C(Cl)Cl)c1ccc(OC(=O)c2ccco2)cc1 | -9 | 36* | -4 | -1 | 1 | 1 | >38
COc1ccc(C(C)(O)c2nc(-c3ccncc3)cs2)cc1 (configuration not stated) | . | . | 0 | . | . | . | .
CC(=O)N1CCN(CC(O)COc2ccc(S(=O)(=O)N3CCOCC3)cc2)CC1 (configuration not stated) | -5 | . | . | 4 | 6 | . | .
O=C(OCC(=O)N1CCNC1=O)c1ccccc1Cl | . | . | -1 | . | . | . | .
SMILES | PrP 5UTR inh | RecA splice inh | FadD28 binding | UGM FP inh | Rv3671c inh | BJeLR lethal | GFP chromo cs
Cc1ccc(SCc2cc(=O)n(C)[nH]2)cc1 | -10 | 95* | 1 | 6 | -15 | -7 | 19*
CN1OC[C@@H]2CN(S(=O)(=O)c3cccc4ccccc34)[C@H](c3ccc(-c4cccnc4)cc3)C[C@@H]21 | . | . | -3 | . | . | . | .
O=[N+]([O-])c1cc(Br)c(Nc2ccccc2)c([N+](=O)[O-])c1 | -14 | 64* | -3 | 7 | 6 | 60* | 20*
CC(C)Cc1ccc(-c2cc(=O)[nH][nH]2)cc1 | -37 | 92* | 0 | 2 | 4 | 4 | 2.6*
CC[C@]12c3[nH]c4cc(-c5ccco5)ccc4c3CCN1C(=O)[C@@H](CC(=O)NC(C)(C)C)C[C@@H]2C(=O)N1CCN(C(=O)c2ccco2)CC1 | -13 | . | -2 | . | . | . | .
Nc1c(O)cccc1C(=O)O | -10 | 71* | -1 | 0 | -64 | 9 | 6.1*
N/C(=N\OC(=O)CSc1ccccc1)c1ccccn1 | -11 | 10 | -2 | -1 | -1 | 1 | .
C=CCn1c(C)cc(C2=NNC(=Nc3ccc(C)cc3)SC2)c1C | -22 | 5 | -2 | -1 | 10 | 1 | .
Oc1c(C=C2N=c3ccccc3=N2)sc(=S)n1-c1ccc(F)cc1 | -36 | 0 | -1 | -4 | -2 | -4 | .
Cc1cccn2c(=O)c3cc(C#N)c(=NC(=O)c4cccs4)n(CCCOC(C)C)c3nc12 | -14 | -344 | -1 | 2 | -1 | -3 | .
C(=N\Nc1nncc2ccccc12)/c1ccccn1 | 45 | 38* | 0 | -2 | -6 | 56* | 10*
CCCCCn1c(N)c(C(=O)NCc2cccs2)c2nc3ccccc3nc21 | . | 82* | . | 3 | -96 | -3 | 3.2*
CS(=O)(=O)C1=NSC2=NC(=O)/C(=C\c3ccc(OC(=O)c4ccco4)cc3)C(=N)N21 | . | 35* | . | 4 | 1 | -2 | >38
O=C(c1ccc2nc(-c3ccco3)c(-c3ccco3)nc2c1)N1CCN(c2ccccc2)CC1 | -16 | -25 | -3 | . | 4 | -2 | .
CN(C)c1cccc(CNC(=O)c2csc([C@H]3C[C@H](O)[C@@H](CO)O3)n2)c1 | . | . | 0 | . | . | . | .
COC(=O)Nc1nn(-c2ccc(C)cc2)c(=O)c(C#N)c1C | -10 | 19 | 2 | 1 | 1 | -9 | .
CCOc1ccc(C(=O)COC(=O)c2nc3nccc(C)n3n2)cc1 | -11 | . | -1 | -3 | -12 | . | .
C#CCOc1ccc(/C=C2/C(=O)N(c3cccc(C(=O)O)c3)N=C2C)cc1OC | -6 | 71* | -2 | -1 | -147 | 2 | 3.4*
O=C(N/N=C/c1cc(Br)ccc1OC(=O)c1ccc(Br)cc1)c1ccncc1 | 2 | 3 | 0 | 1 | 28 | 4 | .
COC(=O)c1cccc(S(=O)(=O)N2CCOCC2)c1 | -19 | -1 | -3 | 0 | 0 | -11 | .
Cc1ccc(SCc2[nH]nc3c2C2(CCSCC2)C(C#N)=C(N)O3)cc1 | -29 | 60* | -4 | 3 | -4 | -5 | 16*
Cc1ccc(S(=O)(=O)c2c(N)n(CCCO)c3nc4ccccc4nc23)cc1 | -11 | -16 | -3 | 2 | -64 | -1 | .

High-throughput results: PubChem BioAssay, several laboratories
